Measured values from PubChem BioAssay (NCI).
The panel holds about 79,000 compounds, 15% with a hit somewhere; the sample as a whole holds those more often. The source made the active and inactive calls. Rule as the data show it: active = growth inhibition above about 70%; inactive = the rest.

What was measured:
[1] = NCI Yeast Anticancer Drug Screen. Data for the rad52 strain (AID 147);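 also: 0% = growth of vehicle-treated control cultures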; conditions: S. cerevisiae rad52 mutant growth inhibition, stronger effect = higher value
How it was run: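 DNA repair-defective yeast; compound exposure; growth scored against vehicle controls.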

[2] = NCI Yeast Anticancer Drug Screen. Data for the wt1 strain (AID 149);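 also: 0% = growth of vehicle-treated wt1 cultures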; conditions: S. cerevisiae wt1 strain (SPY 50644) growth inhibition, stronger effect = higher value
How it was run: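 Measured: growth of wt1 yeast under compound versus vehicle treatment, reported as inhibition.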

[3] = NCI Yeast Anticancer Drug Screen. Data for the rad50EPP+ strain (AID 151);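 also: 0% = growth of vehicle-treated control cultures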; conditions: S. cerevisiae rad50 mutant strain, stronger effect = higher value
How it was run: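 rad50EPP+ yeast treated with test compounds. Readout: growth vs vehicle control.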

[4] = NCI Yeast Anticancer Drug Screen. Data for the mgt1 strain (AID 153); conditions: S. cerevisiae mgt1 mutant growth inhibition, stronger effect = higher value
How it was run: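 Growth inhibition relative to vehicle controls was scored for the mgt1 yeast strain after compound exposure.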

[5] = NCI Yeast Anticancer Drug Screen. Data for the rad50 strain (AID 155);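 also: 0% = growth of vehicle-only cultures of the same strain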; conditions: S. cerevisiae rad50 strain growth inhibition, stronger effect = higher value
How it was run: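 Growth of the mutant yeast was measured after compound exposure and referenced to vehicle-treated cultures.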

[6] = NCI Yeast Anticancer Drug Screen. Data for the mec2-1 strain (AID 157); conditions: S. cerevisiae mec2-1 strain, stronger effect = higher value
How it was run: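 Growth inhibition is read against vehicle-treated controls after compound exposure of the mec2-1 yeast strain, which is defective in DNA damage repair or cell cycle control.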

[7] = NCI Yeast Anticancer Drug Screen. Data for the rad14 strain (AID 159);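 also: 0% = growth of vehicle-treated control cultures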; conditions: S. cerevisiae rad14 strain growth inhibition, stronger effect = higher value
How it was run: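 Here, inhibition of yeast growth was measured after compound exposure, using a strain with a genetic defect in DNA damage repair and vehicle-treated cultures as the reference.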

[8] = NCI Yeast Anticancer Drug Screen. Data for the sgs1 mgt1 strain (AID 161);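 also: 0% = growth of cultures given vehicle only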; conditions: S. cerevisiae sgs1 mgt1 strain, stronger effect = higher value
How it was run: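 This yeast growth screen uses a strain with defined DNA-repair lesions; compound-treated growth is compared with vehicle-treated growth.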

[9] = NCI Yeast Anticancer Drug Screen. Data for the CLN2oe strain (AID 163);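 also: 0% = growth of vehicle-only control cultures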; conditions: S. cerevisiae CLN2oe strain, stronger effect = higher value
How it was run: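 Compound-treated yeast; growth vs vehicle ctrl = % inhibition. Genetically altered strain (cell-cycle control).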

[10] = NCI Yeast Anticancer Drug Screen. Data for the cln2 rad14 strain (AID 165);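 also: 0% = growth equal to vehicle treated cultures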; conditions: S. cerevisiae cln2 rad14 strain, stronger effect = higher value
How it was run: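 Growth inhibition, relative to vehicle-treated controls, is the read-out. The test organism is a yeast strain with defined genetic alterations, cln2 rad14.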

[11] = NCI Yeast Anticancer Drug Screen. Data for the bub3 strain (AID 167); conditions: S. cerevisiae bub3 mutant strain, stronger effect = higher value
How it was run: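 Whole-cell yeast assay. The mutant strain was incubated with compounds, and growth inhibition was determined by comparison with vehicle-treated cells.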

[12] = NCI Yeast Anticancer Drug Screen. Data for the wt2 strain (AID 169);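 also: 0% = growth of vehicle-treated yeast cultures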; conditions: S. cerevisiae wt2 strain growth inhibition, stronger effect = higher value
How it was run: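 Compound exposure of yeast; growth compared with vehicle controls; inhibition reported.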

[13] = NCI Yeast Anticancer Drug Screen. Data for the mlh1 strain (AID 171);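 also: 0% = growth of vehicle-treated control cultures of the same strain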; conditions: S. cerevisiae mlh1 strain growth inhibition, stronger effect = higher value
How it was run: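 Compounds are applied to a genetically altered yeast strain, and its growth is compared with that of vehicle-treated cultures to give percent inhibition.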

[14] = NCI Yeast Anticancer Drug Screen. Data for the mlh1 rad18 strain (AID 175); conditions: S. cerevisiae mlh1 rad18 strain growth inhibition, stronger effect = higher value
How it was run: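 Cells of a genetically altered yeast strain, deficient in DNA damage repair, were treated with compound. Their growth was then compared with that of vehicle-treated cultures to give inhibition.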

[15] = NCI Yeast Anticancer Drug Screen. Data for the rad18 strain (AID 177); conditions: S. cerevisiae rad18 mutant growth inhibition, stronger effect = higher value
How it was run: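 Compounds are applied to a repair-deficient yeast strain, and growth is compared with that of vehicle-treated cultures to give percent inhibition.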

[16] = NCI Yeast Anticancer Drug Screen. Data for the sgs1 strain (AID 173);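 also: 0% = growth of vehicle-only control cultures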; conditions: S. cerevisiae sgs1 mutant, stronger effect = higher value
How it was run: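 Compounds applied to genetically altered yeast; growth compared with vehicle-treated cultures to give % inhibition.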

[17] = at 5.0 µM (retest, dose inferred, filed as 0.5)
[18] = at 50.0 µM (retest, dose inferred, filed as 5.0)

Measured: growth inhibition

Cc1ccccc1N=Cc1cc(Cl)ccc1O
active: [1]; at 100.0 µM 96% | [2]; at 100.0 µM 75% | [3]; at 100.0 µM 85% | [4]; at 100.0 µM 89% | [5]; at 100.0 µM 98% | [7]; at 100.0 µM 98% | [11]; at 100.0 µM 90% | [12]; at 100.0 µM 73% | [13]; at 100.0 µM 87% | [15]; at 100.0 µM 92%
inactive: [1]; at 1.2 µM -11% | [1]; at 3.7 µM -3% | [1]; at 11.0 µM 4% | [1]; at 33.0 µM 21% | [2]; at 1.2 µM -4% | [2]; at 3.7 µM -5% | [2]; at 11.0 µM -7% | [2]; at 33.0 µM 7% | [3]; at 1.2 µM 3% | [3]; at 3.7 µM 18% | [3]; at 11.0 µM 35% | [3]; at 33.0 µM 58% | [4]; at 1.2 µM -1% | [4]; at 3.7 µM -4% | [4]; at 11.0 µM -2% | [4]; at 33.0 µM 14% | [5]; at 1.2 µM -5% | [5]; at 3.7 µM -1% | [5]; [17] -74% | [5]; at 11.0 µM 10% | [5]; at 33.0 µM 44% | [5]; [18] 66% | [5]; at 50.0 µM 51.3% | [6]; at 1.2 µM 1% | [6]; at 3.7 µM -1% | [6]; [17] -7% | [6]; at 11.0 µM 1% | [6]; at 33.0 µM 2% | [6]; [18] 16% | [6]; at 50.0 µM 35.7% | [6]; at 100.0 µM 53% | [7]; at 1.2 µM -2% | [7]; at 3.7 µM 1% | [7]; at 11.0 µM 11% | [7]; at 33.0 µM 44% | [8]; [17] -13% | [8]; [18] 44% | [8]; at 50.0 µM 26.5% | [9]; at 1.2 µM 2% | [9]; at 3.7 µM 3% | [9]; at 11.0 µM 8% | [9]; at 33.0 µM 12% | [9]; at 100.0 µM 60% | [10]; [17] -32% | [10]; [18] -16% | [10]; at 50.0 µM -13.1% | [11]; at 1.2 µM -6% | [11]; at 3.7 µM -4% | [11]; [17] -68% | [11]; at 11.0 µM -1% | [11]; at 33.0 µM 16% | [11]; [18] -4% | [11]; at 50.0 µM 42% | [12]; at 1.2 µM -1% | [12]; at 3.7 µM 0% | [12]; at 11.0 µM -1% | [12]; at 33.0 µM 2% | [13]; at 1.2 µM 7% | [13]; at 3.7 µM -5% | [13]; at 11.0 µM 0% | [13]; at 33.0 µM 22% | [14]; [17] -73% | [14]; [18] 18% | [14]; at 50.0 µM 67% | [15]; at 1.2 µM -6% | [15]; at 3.7 µM 2% | [15]; at 11.0 µM 9% | [15]; at 33.0 µM 23%

CCCCCCOC(=O)NCCOC(=O)Nc1ccccc1
inactive: [1]; at 1.2 µM 1% | [1]; at 3.7 µM 3% | [1]; at 11.0 µM 7% | [1]; at 33.0 µM 7% | [1]; at 100.0 µM 6% | [2]; at 1.2 µM 1% | [2]; at 3.7 µM 1% | [2]; at 11.0 µM 2% | [2]; at 33.0 µM 2% | [2]; at 100.0 µM 1% | [3]; at 1.2 µM 3% | [3]; at 3.7 µM 6% | [3]; at 11.0 µM 11% | [3]; at 33.0 µM 17% | [3]; at 100.0 µM 15% | [4]; at 1.2 µM -1% | [4]; at 3.7 µM 1% | [4]; at 11.0 µM 3% | [4]; at 33.0 µM 22% | [4]; at 100.0 µM 4% | [5]; at 1.2 µM 4% | [5]; at 3.7 µM 5% | [5]; [17] 0% | [5]; at 11.0 µM 7% | [5]; at 33.0 µM 8% | [5]; [18] 5% | [5]; at 50.0 µM 19.7% | [5]; at 100.0 µM 7% | [6]; at 1.2 µM 0% | [6]; at 3.7 µM 3% | [6]; [17] -5% | [6]; at 11.0 µM 3% | [6]; at 33.0 µM 5% | [6]; [18] 1% | [6]; at 50.0 µM 6.15% | [6]; at 100.0 µM 8% | [7]; at 1.2 µM 6% | [7]; at 3.7 µM 7% | [7]; at 11.0 µM 12% | [7]; at 33.0 µM 17% | [7]; at 100.0 µM 16% | [8]; [17] 12% | [8]; [18] 10% | [8]; at 50.0 µM 20.2% | [9]; at 1.2 µM 1% | [9]; at 3.7 µM 4% | [9]; at 11.0 µM 1% | [9]; at 33.0 µM 3% | [9]; at 100.0 µM -2% | [10]; [17] 5% | [10]; [18] 19% | [10]; at 50.0 µM 6.5% | [11]; at 1.2 µM 3% | [11]; at 3.7 µM 2% | [11]; [17] 9% | [11]; at 11.0 µM 5% | [11]; at 33.0 µM 1% | [11]; [18] -2% | [11]; at 50.0 µM 11.1% | [11]; at 100.0 µM 0% | [13]; at 1.2 µM -1% | [13]; at 3.7 µM -1% | [13]; at 11.0 µM 2% | [13]; at 33.0 µM 4% | [13]; at 100.0 µM 6% | [16]; at 1.2 µM 2% | [16]; at 3.7 µM 2% | [16]; at 11.0 µM 3% | [16]; at 33.0 µM 9% | [16]; at 100.0 µM 9% | [14]; [17] 19% | [14]; [18] 53% | [14]; at 50.0 µM 17.7% | [15]; at 1.2 µM 2% | [15]; at 3.7 µM 2% | [15]; at 11.0 µM 13% | [15]; at 33.0 µM 4% | [15]; at 100.0 µM 6%

CC(/C=C/c1ccccc1)=N\NC(N)=S
inactive: [1]; at 1.2 µM 4% | [1]; at 3.7 µM 16% | [1]; at 11.0 µM 16% | [1]; at 33.0 µM 24% | [2]; at 1.2 µM -8% | [2]; at 3.7 µM -5% | [2]; at 11.0 µM 6% | [2]; at 33.0 µM 17% | [2]; at 100.0 µM 35% | [3]; at 1.2 µM -5% | [3]; at 3.7 µM 6% | [3]; at 11.0 µM 0% | [3]; at 33.0 µM -3% | [3]; at 100.0 µM 48% | [4]; at 1.2 µM 9% | [4]; at 3.7 µM 13% | [4]; at 11.0 µM 10% | [4]; at 33.0 µM 29% | [4]; at 100.0 µM 52% | [5]; at 1.2 µM 14% | [5]; at 3.7 µM 10% | [5]; [17] 24% | [5]; at 11.0 µM 7% | [5]; [18] 60% | [5]; at 50.0 µM 33.7% | [6]; at 1.2 µM -2% | [6]; at 3.7 µM 5%
active: [1]; at 100.0 µM 72% | [5]; at 33.0 µM 93% | [5]; at 100.0 µM 97%
